Compound activity as filed in PubChem.
C2C12 statin = suppressors of statin myotoxicity in C2C12 myotubes, primary screen, cell-based, single point, plate reader; C2C12 myotubes + simvastatin, ATP luminescence, 48 h; scaled: DMSO 0, geranylgeraniol control 100; hit rate 0.78% among 330,000; rescue of ATP level, % at 7.49 µM; AID 602340, 2012;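 active = mean ATP rescue above about 67%, or every replicate alone reaching that limit, limit read from the data, passing the limit was not always enough; inconclusive = no clear call, values can overlap the other calls; inactive = mean under the limit and some replicate under it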;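 note: myotubes were challenged with 10 µM simvastatin during compound exposure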
MITF act = activators of MITF-driven TRPM1 promoter reporter, primary screen, cell-based, SK-MEL-5, luciferase, single point | SK-MEL-5 TRPM1-promoter luciferase, 24 h; % of positive control, neutral wells = 0 | AID 588334, 2011 | hit rate 0.75% among 300,000 | activation, % at 12.5 µM;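 active = mean activation of at least 80% with every replicate also reaching 80%; inconclusive = mean reaches 80% but some replicate falls short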;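 note: 0% = neutral control wells and 100% = parthenolide positive control wells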
esBAF inh = Bmi1 luciferase reporter increase in mESCs, primary screen, esBAF inhibitor project, mouse ES cells, Bmi1 luciferase knock-in, single point; 24 h; 100% = twice the neutral-well signal; reporter increase, % at 12.5 µM; hit rate 2% among 350,000; AID 602393, 2012; in the data active = activation above about 40%; inconclusive = no clear call, values can overlap the other calls;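 note: 0% = median of the plate's neutral control wells and 100% = double that signal; a rise in the Bmi1 reporter signal indicates esBAF inhibition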
Wnt act = Wnt/beta-catenin pathway activators, primary screen, cell-based, plate reader, single point; Wnt/beta-catenin reporter cell assay, activator; activation, % at 9.35 µM; hit rate 1.2% among 300,000; AID 743398, 2014; in the data active = activation above about 30%, passing the limit was not always enough; inconclusive = no clear call, values can overlap the other calls;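 note: 0% = neutral control wells and 100% = positive control wells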
An asterisk follows results filed as active; ? = inconclusive; · = no result shown. Shown are actives, neighbours in structure and some others; about 3% of the full set was active somewhere.

SMILES	C2C12 statin	MITF act	esBAF inh	Wnt act
Cn1cc(C=O)c(-c2ccc3c(c2)OCCCO3)n1	-3	49	29	11
CN(C)c1ccc(/C=c2\sc3n(c2=O)CCCN=3)cc1	·	-15	·	·
O=C(C[C@H]1CC[C@H]2[C@@H](COC[C@@H](O)CN2S(=O)(=O)c2cccc(F)c2)O1)NC1CCC1	-2	·	2	·
COc1ccc(-c2cnc3c(c2)C(=O)N([C@H](C)CO)C[C@@H](C)[C@H](CN(C)C(=O)C2CCCCC2)O3)cc1	7	·	2	·
CC1(CC(=O)Nc2ccccc2)NC(=S)N(c2ccccc2)N1 (stereo unspecified)	·	10	29*	3
C=CCc1ccc(OCCn2cccc2C=O)c(OC)c1	·	93*	·	·
O=C(Nc1cccc(C(F)(F)F)c1)c1csc(COCCO)n1	1	·	1	4
Cc1ccc([N+](=O)[O-])cc1N/C=C/C(=O)c1ccco1	18	16	55*	-1
COc1ccc(CCNC(=O)c2ccc3ccccc3n2)cc1OC	-2	-2	-5	-3
CCCCOc1ccc(-c2nnn(CCC(=O)N3CCOCC3)n2)cc1	-7	60	63*	11
CC(=O)c1c[nH]c(C(=O)NCC2CCCO2)c1 (stereo unspecified)	-2	·	1	-3
O=[N+]([O-])c1ccc(Oc2ccc(-c3cnc4ccccc4n3)cc2[N+](=O)[O-])cc1	-15	12	37	6
CC(=O)Nc1sc2c(c1C#N)CCCCC2	16	0	13	11
O=C(Nc1ccc(Br)cn1)c1cccc2ccccc12	·	·	·	-7
C[C@H](CO)N1C[C@H](C)[C@H](CN(C)Cc2ccccc2)Oc2cc(C#Cc3ccccn3)ccc2S1(=O)=O	27	·	-7	·
O=C(CCN1CCCCC1)N[C@@H]1CC[C@@H](CCNS(=O)(=O)c2ccc(F)cc2)O[C@H]1CO	2	·	-3	·
COc1ccc2c(c1)CC/C(=C\c1ccc(C)o1)C2=O	2	87*	40	16
CO[C@@H]1CN(C)C(=O)c2cc(NC(C)=O)ccc2OC[C@H](C)N(C(=O)c2ccncc2)C[C@@H]1C	2	·	-3	·
c1ccc(CSc2nnc(NC3CCCCC3)s2)cc1	·	·	·	42*
CCc1ccc(NC(=O)c2ccc3c(c2)CCN3S(C)(=O)=O)cc1	-54	·	29	-5
Cc1ccc(NC(=O)CC(=O)c2ccccc2)cc1C	-5	144*	75*	-1
CN1C(=O)CC(N2CCN(c3ccccc3)CC2)C1=O (stereo unspecified)	138*	-6	5	-7
Cc1ccc(S(=O)(=O)N(C)C[C@@H]2Oc3c(NC(=O)c4cc(C)nn4C)cccc3C(=O)N([C@@H](C)CO)C[C@@H]2C)cc1	6	·	3	·
COc1ccc(-c2ccc([C@@H]3[C@@H](C#N)N(C(=O)c4cccc(F)c4)[C@H]3CO)cc2)cc1	17	·	-1	·
CCCOc1ccc2c(C)c(CC(=O)OC)c(=O)oc2c1	-37	125*	68*	·
SMILES	C2C12 statin	MITF act	esBAF inh	Wnt act
CSc1ccc(N2C(=O)NC3(CCCCC3)C2=O)cc1	-15	35	62*	18
COC(=O)c1ccc(NC(=O)Nc2cccc(F)c2)cc1	-24	46	70*	·
CC(=O)N1[C@@H]2c3cccc(=O)n3C[C@H]1[C@H](CO)[C@H]2C(=O)NC1CCCC1	6	·	-5	·
COc1cccc(NC(=O)COC(=O)c2sccc2C)c1	6	108*	50*	7
O=C(NCCc1c[nH]c2ccccc12)c1ccc(-n2cnnn2)cc1	-34	·	0	0
Cc1ccc(-n2c(C)cc(C(=O)COC(=O)c3c(C)noc3C)c2C)cc1	-16	50	-4	51*
CCOC(=O)C1CCN(c2nc(C)cc(C)c2C#N)CC1	·	1	·	-4
O=C(NCCCn1ccnc1)c1sc2cccc(F)c2c1Cl	-7	-8	5	·
C[C@@H]1CCCCO[C@@H](CN(C)C)[C@@H](C)CN([C@H](C)CO)C(=O)c2cc(NC(=O)Nc3cccc4ccccc34)ccc2O1	37	·	-2	·
Cc1cc(NCCCN)nc(-c2ccccc2O)n1	18	31	45*	·
O=C(Nc1ccc(Nc2ccccc2)cc1)c1ccc(Cl)cc1Cl	·	·	·	-1
Cn1c2ccccc2c(=O)c2cc(NCCCN3CCOCC3)ccc21	-14	55	33	25
S=C(c1ccc(-c2ccc(Cl)cc2)o1)N1CCCCC1	44	83*	29	·
C[C@@H]1CN([C@H](C)CO)C(=O)c2cc(NC(=O)c3ccncc3)ccc2O[C@H]1CN(C)C(=O)NC1CCCCC1	2	·	2	·
COc1ncccc1-c1nnn(-c2ccc(C)cc2)n1	4	57	?	39*
CC[n+]1c(/C=C/c2ccc(N(C)C)cc2)ccc2ccccc21	·	-88	·	·
CO[C@@H]1CN(C)C(=O)c2ccc(NC(=O)c3ccccn3)cc2OC[C@@H](C)N(CC2CC2)C[C@H]1C	5	·	5	·
COc1ccccc1Cc1nc(-c2cccnc2)no1	·	·	·	38*
C[C@@H]1CCCCO[C@@H](CN(C)S(=O)(=O)c2ccc(F)cc2)[C@H](C)CN([C@@H](C)CO)C(=O)c2cc(NC(=O)Cc3ccccc3)ccc2O1	52	·	14	·
C[C@@H]1CN([C@H](C)CO)C(=O)c2cccc(NS(=O)(=O)c3ccccc3)c2O[C@@H]1CN(C)C(=O)Nc1cccc2ccccc12	8	·	-1	·
COC(=O)c1ccc2[nH]c(C)cc(=O)c2c1	-3	-6	3	0
Clc1ncnc2c1oc1ccccc12	-10	7	52*	67*
Brc1cccc(Nc2nc(-c3cccnc3)cs2)c1	-30	16	49*	27
O=c1[nH][nH]c(=O)c2c(NS(=O)(=O)c3ccccc3)cccc12	9	33	46*	12
CCc1cc2cc(C(=O)Nc3ccc(F)cc3)sc2s1	-15	37	32	49*
CC(=O)Nc1ccc2oc(-c3ccccc3Br)nc2c1	·	4	·	·
O=C(COC(=O)c1ccc(S(=O)(=O)N2CCOCC2)cc1)NC1CCCCCCC1	3	-1	5	89*
O=C(N/N=C/c1ccccc1Cl)c1ccc(F)cc1	11	47	16	·
COc1cccc(C(=O)Nc2ccc3c(C)cc(=O)oc3c2)c1	-10	20	34	33*
